# Test results from PubChem BioAssay (Tox21).
# Records with an inconclusive call do not appear. A call without a number means that no potency is given here. A number with no mark means an inactive call. Activity calls are given as the source filed them. The call rests on the fitted dose curve; in most records, active means well fitted cell-killing curve with a large enough effect in the repeat runs; inconclusive means weak or mixed curves, or effect the other way; inactive means flat fitted curve, though single readings scatter.
# What was measured:
# [1] = cAMP Responsive Elements (CRE) small molecule antagonists, cell-based qHTS assay: qHTS cell viability counter screen (AID 2060913); settings: CRE-bla HEK293T viability, CellTiter-Glo luminescence, 5 h; series mostly up to 92.4 µM; further: nearly all actives have a fitted effect of over 40% in size
# Method in brief: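 Cytotoxicity counter screen multiplexed with the CRE-bla antagonist read: HEK293T cells in DMEM with dialyzed FBS and 25 mM HEPES were treated 3 hrs under 0.25 uM final NKH477, then viability measured by CellTiter-Glo luminescence.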
# [2] = cAMP Responsive Elements (CRE) small molecule agonists, cell-based qHTS assay: qHTS cell viability counter screen (AID 2060914); settings: CRE-bla HEK293T viability, CellTiter-Glo luminescence, 5 h; series mostly up to 92.4 µM; further: nearly all actives have a fitted effect of over 50% in size
# Method in brief: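 In the same wells as the reporter read, viability of CRE-bla HEK 293T cells was quantified by CellTiter-Glo luminescence after a 3 h compound exposure.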
compound,measurement,setting,value
O=C(O)CCCCCCCCCC(=O)O,Potency,[1],inactive
same,Potency,[2],inactive
CCN(CC)C(=O)/C(C#N)=C/c1cc(O)c(O)c([N+](=O)[O-])c1,Potency,[1],inactive
same,Potency,[2],inactive
Cc1[nH]c(=O)c(C#N)cc1-c1ccncc1,Potency,[1],inactive
same,Potency,[2],inactive
NCCc1cnc[nH]1,Potency,[1],inactive
same,Potency,[2],inactive
OCc1cc(C(O)CNCCCCCCOCCCCc2ccccc2)ccc1O (stereo not given),Potency,[1],inactive
same,Potency,[2],inactive
Oc1c(Cl)ccc(Cl)c1Cl,Potency,[1],inactive
same,Potency,[2],inactive
CCOC(=O)NNc1ccc(N(CC)CC(C)O)nn1 (stereo not given),Potency,[1],inactive
same,Potency,[2],inactive
CC(=O)O[C@@H]1CC2C3CCc4cc(OC(=O)c5ccccc5)ccc4C3CCC2(C)[C@H]1OC(C)=O (stereo not given in full),Potency,[1],inactive
same,Potency,[2],inactive
C=CC(=O)OCCC#N,Potency,[1],inactive
same,Potency,[2],inactive
O=C1CCc2ccccc2O1,Potency,[1],inactive
same,Potency,[2],inactive
CCOc1ccccc1OCC,Potency,[1],inactive
same,Potency,[2],inactive
CC(=O)SC[C@@H](Cc1ccccc1)C(=O)NCC(=O)OCc1ccccc1,Potency,[1],inactive
same,Potency,[2],inactive
CC(C)CCCCCOC(=O)CCCCC(=O)OCCCCCC(C)C,Potency,[1],inactive
same,Potency,[2],inactive
Cc1cc(O)cc(C)c1Cl,Potency,[1],inactive
same,Potency,[2],inactive
CN(C)CCn1nnnc1SCC1=C(C(=O)O)N2C(=O)[C@@H](NC(=O)Cc3csc(N)n3)[C@H]2SC1,Potency,[1],inactive
same,Potency,[2],inactive
C[C@H](CCC(=O)O)[C@H]1CC[C@H]2[C@@H]3[C@H](O)C[C@@H]4C[C@H](O)CC[C@]4(C)[C@H]3C[C@H](O)[C@]12C,Potency,[1],inactive
same,Potency,[2],inactive
OCCC1CCCCN1 (stereo not given),Potency,[1],inactive
same,Potency,[2],inactive
CCOC(=O)[C@H](C)O,Potency,[1],inactive
same,Potency,[2],inactive
C[N+](C)(CCOc1ccccc1)Cc1cccs1,Potency,[1],inactive
same,Potency,[2],inactive
CCCCCCCCCCCCOCCOS(=O)(=O)O,Potency,[1],inactive
same,Potency,[2],inactive
CCC1C(=O)OCC1Cc1cncn1C (stereo not given),Potency,[1],inactive
same,Potency,[2],inactive
COc1cc(N)ccc1C,Potency,[1],inactive
same,Potency,[2],inactive
CN(C(=O)c1c(O)c2ccccc2n(C)c1=O)c1ccccc1,Potency,[1],inactive
same,Potency,[2],inactive
NNc1nc(-c2ccc(N)cc2)cs1,Potency,[1],inactive
same,Potency,[2],inactive
Nc1ccn([C@H]2CS[C@@H](CO)O2)c(=O)n1,Potency,[1],inactive
same,Potency,[2],inactive
CCC(C)(CCCC(C)C)OC(C)=O (stereo not given),Potency,[1],inactive
same,Potency,[2],inactive
CCC(C)[O-].CCC(C)[O-].CCOC(=O)/C=C(/C)[O-].[Al+3],Potency,[1],inactive
same,Potency,[2],inactive
O=C(OCc1ccccc1)c1ccccc1,Potency,[1],inactive
same,Potency,[2],inactive
CN(C(=O)C(Cl)Cl)c1ccc(OC(=O)c2ccco2)cc1,Potency,[1],inactive
same,Potency,[2],inactive
CN(C)CCOC(c1ccc(Cl)cc1)c1ccccn1 (stereo not given),Potency,[1],inactive
same,Potency,[2],inactive
Nc1ccc(Oc2cccc(Oc3ccc(N)cc3)c2)cc1,Potency,[1],inactive
same,Potency,[2],inactive
O=[N+]([O-])c1c(Cl)cc(Cl)cc1Cl,Potency,[1],inactive
same,Potency,[2],inactive
C[C@H]1C[C@H]2[C@@H]3CCC4=CC(=O)C=C[C@]4(C)[C@@]3(Cl)[C@@H](O)C[C@]2(C)[C@@]1(O)C(=O)CO,Potency,[1],inactive
same,Potency,[2],inactive
CC(C)C(=O)OCCOc1ccccc1,Potency,[1],inactive
same,Potency,[2],inactive
CCCCCCCCCCCC(=O)OCC(O)CO (stereo not given),Potency,[1],inactive
same,Potency,[2],inactive
CC(COCC(C)OC(=O)c1ccccc1)OC(=O)c1ccccc1 (stereo not given),Potency,[1],inactive
same,Potency,[2],inactive
CCCCCCCCCCCl,Potency,[1],inactive
same,Potency,[2],inactive
CCOC(N)=O,Potency,[1],inactive
same,Potency,[2],inactive
N#CCC(=O)NN,Potency,[1],inactive
same,Potency,[2],inactive
Clc1ccc2cc3ccccc3cc2c1,Potency,[1],inactive
same,Potency,[2],inactive
COc1cc(NC(=O)CC(C)=O)c(OC)cc1Cl,Potency,[1],inactive
same,Potency,[2],inactive
O=Cc1ccccc1C=O,Potency,[1],inactive
same,Potency,[2],inactive
Cc1cccc(N(C)C(=S)Oc2ccc3ccccc3c2)c1,Potency,[1],inactive
same,Potency,[2],inactive
CCCOc1ccc(C(=O)OCCN(CC)CC)cc1N,Potency,[1],inactive
same,Potency,[2],inactive
CCCC(C)CCC(C)=O (stereo not given),Potency,[1],inactive
same,Potency,[2],inactive
CC(C)(C)C(=O)OCOC(=O)[C@@H]1N2C(=O)[C@@H](NC(=O)[C@H](N)c3ccccc3)[C@H]2SC1(C)C,Potency,[1],inactive
same,Potency,[2],inactive
Cc1nc2n(c(=O)c1CCN1CCC(c3noc4cc(F)ccc34)CC1)CCC[C@H]2O,"viability change, negative = cytotoxic",[1],2.27% [at 18.9 µM]
same,"activity change, negative = cytotoxicity",[2],4.41% [at 18.9 µM]
CC(C)=CCC/C(C)=C/C#N,Potency,[1],inactive
same,Potency,[2],inactive
C=CC(C)(CCC=C(C)C)OC(=O)c1ccccc1 (stereo not given),Potency,[1],inactive
same,Potency,[2],inactive
COc1ccc(/C=C/S(=O)(=O)NC(=O)c2ccc(C)cc2Cl)cc1,Potency,[1],inactive
same,Potency,[2],inactive
O=C(CCc1ccc(O)cc1)c1c(O)cc(O)cc1O,Potency,[1],inactive
same,Potency,[2],inactive
C=C1CCC2CC1C2(C)C (stereo not given),Potency,[1],inactive
same,Potency,[2],inactive
CCN1CN(CC)CN(CC)C1,Potency,[1],inactive
same,Potency,[2],inactive
O=C(O)c1cc(-c2ccc(F)cc2F)ccc1O,Potency,[1],inactive
same,Potency,[2],inactive
CN1CC(=O)NC1=N,Potency,[1],inactive
same,Potency,[2],inactive
Nc1c(S(=O)(=O)O)cc(Br)c2c1C(=O)c1ccccc1C2=O,Potency,[1],inactive
same,Potency,[2],inactive
C[C@@H]1CC(=O)NN=C1c1ccc(NN=C(C#N)C#N)cc1,Potency,[1],inactive
same,Potency,[2],inactive
CCCCCCCCN1CCCC1=O,Potency,[1],inactive
same,Potency,[2],inactive
OC1CCCc2ccccc21 (stereo not given),Potency,[1],inactive
same,Potency,[2],inactive
O=C1CCCc2c(O)cccc21,Potency,[1],inactive
same,Potency,[2],inactive
[Cl][In]([Cl])[Cl],Potency,[1],inactive
same,Potency,[2],inactive
O=C(NC1CCN(CCc2c[nH]c3ccccc23)CC1)c1ccccc1,Potency,[1],inactive
same,Potency,[2],inactive
CC(=C(CCOC(=O)C(C)C)SSC(CCOC(=O)C(C)C)=C(C)N(C=O)Cc1cnc(C)nc1N)N(C=O)Cc1cnc(C)nc1N,Potency,[1],inactive
same,Potency,[2],inactive
O=C(O)CCc1nc2ccccc2[nH]1,Potency,[1],inactive
same,Potency,[2],inactive
O=NN(CCCl)C(=O)NCCCl,Potency,[1],inactive
same,Potency,[2],inactive
CCCCCCCCc1ccc(Nc2ccc(CCCCCCCC)cc2)cc1,Potency,[1],inactive
same,Potency,[2],inactive
O=C(Cl)c1ccccc1[N+](=O)[O-],Potency,[1],inactive
same,Potency,[2],inactive
Cc1cc(SC2=C(O)C[C@@](CCc3ccc(N)cc3)(C(C)C)OC2=O)c(C(C)(C)C)cc1CO,Potency,[1],inactive
same,Potency,[2],inactive
FC1(F)C(F)(F)C(F)(F)C2(F)C(F)(C1(F)F)C(F)(F)C(F)(F)C1(F)C(F)(F)C(F)(F)C(F)(F)C(F)(F)C12F (stereo not given),Potency,[1],inactive
same,Potency,[2],inactive
CCCC(C)CO (stereo not given),Potency,[2],inactive
Cc1cccc(O)c1C,Potency,[2],inactive
